Inconclusive results are not listed. Unmarked numbers belong to inactive results. The source made the active and inactive calls. Calls follow the shape of the dose curve; as a rule, active = well fitted cell-killing curve with a large enough effect; inconclusive = small, poorly fitted or top-dose-only effect, or effect the other way; inactive = flat fitted curve, though single readings scatter.
system: CAOV3; test: Primary qHTS to identify gynecologic anti-cancer compounds using libraries of approved drugs and bioactive compounds (AID 1345084); conditions: Gynecologic cancer cell panel viability, ATPlite luminescence, 48 h; series mostly up to 57.5 µM; activity change, negative = cytotoxicity: at the top concentration; also: nearly all actives have a fitted effect of over 55% in size
From the text: National Center for Advancing Translational Sciences [NCATS] Assay Overview: Chemotherapeutic drug responses vary from cancer to cancer and from patient to patient. These variations could be caused by a number of factors including patient genomic background, tumor mutations, tumor heterogeneity, and aspects of drug treatment. Chemotherapeutic drug resistance is also a common issue and can lead to ineffective treatment and patient death. Here we have profiled the cell killing effects of thousands of compounds to characterize the responses in three gynecological cancers, identify cancer-selective compounds, and understand the diversity of responses to these compounds from pan-cancer suppressors to single cell line selective compounds. In this assay, we screened a 7,914 compound drug library that included approved drug and bioactive compounds in six ovarian, three cervical, and […] placental cancer cell lines using the ATPlite assay for cell viability. […] The cervical cancer cell lines included HeLa, Ca Ski, and C-33 A. The placental cancer cell lines included JEG-3. HEK 293T cells were used as the control cell line to determine the selectivity index. ATPlite is a luminescence based assay reliant on the conversion of a luciferase substrate to light in the presence of ATP. As a cytotoxic compound will suppress growth and decrease the number of cells, the concentration of ATP will decrease, and less light signal will be detected in the well.
Assay Protocol Summary: 1,000 cells in 4 uL of media were dispensed into white, solid bottom 1536-well plates using a Multidrop Combi (Thermo Scientific). The Assay plates were incubated for 16 hours at 37 C with 5% CO2 in assay plates, followed by the addition of 23 nL of DMSO or drug dissolved in DMSO. Each compound was assayed in five concentrations (0.092, 0.46, 2.3, 11.5, and 57.5 uM), using the automated Wako 1536 Pin Tool workstation and incubated at 37 C with 5% CO2 48 hours. 4 uL of ATPlite, the ATP monitoring reagent, was then added to the each well of the assay plates using the Multidrop Combi reagent dispenser followed by incubation for 15 minutes at room temperature. The resulting luminescence was measured using the ViewLux plate reader.
% is scaled to controls: 0 for no effect and ±100 for the full control effect; potency is read from the fitted curve at half-maximal effect.

First: COP(=S)(OC)Oc1ccc(S(N)(=O)=O)cc1
Second: COCC(=O)N(c1c(C)cccc1C)C(C)C(=O)OC (stereo not given)
The “activity change, negative = cytotoxicity” value of the first is lower: 0% for the first, 28.2% for the second.

First: NC(=O)OCCCc1ccccc1
Second: CCOC(=O)c1cncn1C(C)c1ccccc1 (stereo not given)
The “activity change, negative = cytotoxicity” value of the first is higher: 6.47% for the first, -11.7% for the second.

Going from C[C@H]1C(=O)O[C@@H]2CCN3CC=C(COC(=O)[C@](C)(O)[C@]1(C)O)[C@H]23 to C[C@@H]1CC[C@H]2[C@@H](C)C(=O)O[C@@H]3O[C@@]4(C)CC[C@@H]1[C@]32OO4, the “activity change, negative = cytotoxicity” value falls from 0.792% to -9.01%.

Going from CCCC(C)C1(CC)C(=O)N=C(S)NC1=O (stereo not given) to CCCCC1C(=O)NC(=O)N(C2CCCCC2)C1=O (stereo not given), the “activity change, negative = cytotoxicity” value rises from -13% to 1.6%.

First: C1CN2CCC1CC2
Second: c1cc2c(c(N3CCNCC3)c1)OCCO2
The “activity change, negative = cytotoxicity” value of the first is lower: 2.65% for the first, 2.86% for the second.

Compared with N#Cc1nn(-c2c(Cl)cc(C(F)(F)F)cc2Cl)c(N)c1S(=O)C(F)(F)F (stereo not given), O=c1[nH]c2cc(Cl)ccc2n1C1CCNCC1 is higher in “activity change, negative = cytotoxicity” value: -7.98% for the first, 16.8% for the second.

Going from CCOC(C(=O)OCCN(C)C)(c1ccccc1)c1ccccc1 to CC(C)[N+](C)(CCC(C(N)=O)(c1ccccc1)c1ccccc1)C(C)C, the “activity change, negative = cytotoxicity” value rises from -8.46% to 2.99%.

Compared with O=C(CCCN1CCC(n2c(=O)[nH]c3ccccc32)CC1)c1ccc(F)cc1, ClCCCN1CCN(c2cccc(Cl)c2)CC1 is lower in “activity change, negative = cytotoxicity” value: 5.35% for the first, 2.45% for the second.

Going from c1ccc2nc(N3CCNCC3)ccc2c1 to C[C@H]1CNCCc2ccc(Cl)cc21, the “activity change, negative = cytotoxicity” value falls from 8.24% to -10.4%.

Going from ClCc1cccc(Cl)c1 to CC(Cc1ccccc1)NCc1ccccc1Cl (stereo not given), the “activity change, negative = cytotoxicity” value falls from 14.7% to -2.51%.

First: CCC1(c2cccc(O)c2)CCCCN(C)C1 (stereo not given)
Second: C[N+]1(CCC(C(N)=O)(c2ccccc2)c2ccccc2)CCCCC1
The “activity change, negative = cytotoxicity” value of the first is lower: -18.8% for the first, 4.58% for the second.

First: CCN(Cc1ccc(Cl)nc1)/C(=C/[N+](=O)[O-])NC
Second: CNC(=O)NC(O)C(Cl)(Cl)Cl (stereo not given)
The “activity change, negative = cytotoxicity” value of the first is lower: -12.9% for the first, -4.56% for the second.

First: CCC(=O)O[C@H]1CC[C@H]2[C@@H]3CCC4=CC(=O)CC[C@]4(C)[C@H]3CC[C@]12C
Second: C[C@]12CC[C@H]3[C@@H](CCC4=CC(=O)CC[C@@H]43)[C@@H]1CC[C@@H]2O
The “activity change, negative = cytotoxicity” value of the first is higher: 1.76% for the first, -8.41% for the second.

Going from CC(C)(O)C(Cl)(Cl)Cl to ClC1=C(Cl)C2(Cl)C(CBr)CC1(Cl)C2(Cl)Cl (stereo not given), the “activity change, negative = cytotoxicity” value rises from -15.1% to -0.35%.

Compared with NC(=O)CN1CCCC1=O, Oc1c(Br)cc(Br)cc1Br is higher in “activity change, negative = cytotoxicity” value: 8.14% for the first, 11.5% for the second.

Going from COc1cc(CC(C)N)cc2c1OCO2 (stereo not given) to COc1cc(C[C@@H](C)N)c(OC)cc1C, the “activity change, negative = cytotoxicity” value falls from 14.5% [at 116 µM] to -3.43% [at 116 µM].

Compared with CC(CC(C#N)(c1ccccc1)c1ccccc1)N(C)C (stereo not given), C[C@H](CN1CCOCC1)C(C(=O)N1CCCC1)(c1ccccc1)c1ccccc1 is higher in “activity change, negative = cytotoxicity” value: -29.4% [at 116 µM] for the first, -7.84% [at 116 µM] for the second.

Compared with CC[C@H]1C[C@@H]2C[C@H]3c4[nH]c5ccc(OC)cc5c4CCN(C2)[C@@H]13, CN(C)CCc1c[nH]c2cccc(O)c12 is higher in “activity change, negative = cytotoxicity” value: -1.3% [at 116 µM] for the first, 4.82% [at 116 µM] for the second.

In the case of Cc1nc2ccccc2c(=O)n1-c1ccccc1Cl, the “activity change, negative = cytotoxicity” value is reported as 1.14% [at 116 µM].

In the case of CCCC[N+]1(C)[C@@H]2CC(OC(=O)[C@H](CO)c3ccccc3)C[C@H]1[C@@H]1O[C@@H]12 (stereo not given in full), the Potency is reported as “inactive”.
For CCC(OC(C)=O)C(CC(C)NC)(c1ccccc1)c1ccccc1 (stereo not given), the Potency was 39.8 µM (active).
In the case of CN(C)C(=S)SSC(=S)N(C)C, the Potency is reported as 11.2 µM (active).

Reference: PubChem BioAssay (NCATS)
